Experimental data published in the OligoGym collection.

Target: TNFAIP6
Experiment: pooled miR-30 sensor sort-seq; sequence = guide strand
Details: shRNA
Note: reference of the scale not given here.

Question: For TGAAGCATCACTTAGAAACTTC, which sensor-assay potency score (higher = more potent) is on record?
Answer: The sensor-assay potency score (higher = more potent) was 0.148.

Question: For TTCCAGTAGAAGTAGTACTTGT, which sensor-assay potency score (higher = more potent) is on record?
Answer: The sensor-assay potency score (higher = more potent) was -0.0924.

Question: TAAAAATTTGCTTTGGATCTGT was tested. Which sensor-assay potency score (higher = more potent) did it give?
Answer: The sensor-assay potency score (higher = more potent) was 0.758.

Question: TATCTTCGTACTCATTTGGGAA was tested. Which sensor-assay potency score (higher = more potent) did it give?
Answer: The sensor-assay potency score (higher = more potent) was -0.842.

Question: How did the sensor-assay potency score (higher = more potent) turn out when TTATCTTCGTACTCATTTGGGA was run?
Answer: Its sensor-assay potency score (higher = more potent) is -0.091.

Question: TTGAGTGTCTTCCCATAGCAAG was tested. Which sensor-assay potency score (higher = more potent) did it give?
Answer: The sensor-assay potency score (higher = more potent) was -1.58.

Question: With TTCAAATTCACACACCGCCTTA as the sequence, how does the sensor-assay potency score (higher = more potent) read?
Answer: Its sensor-assay potency score (higher = more potent) is -0.588.

Question: How did the sensor-assay potency score (higher = more potent) turn out when TTCTCTGTGGTACACACCGGCT was run?
Answer: Its sensor-assay potency score (higher = more potent) is -1.32.

Question: Which sensor-assay potency score (higher = more potent) does the source give for TTGTATTTTTTCCTTGACTGGA here?
Answer: The sensor-assay potency score (higher = more potent) was -0.793.

Question: How did the sensor-assay potency score (higher = more potent) turn out when TAGTACTTGTATTTTTTCCTTG was run?
Answer: The sensor-assay potency score (higher = more potent) was -0.262.

Target: TNFRSF10A
Experiment: as above
Details: shRNA

Question: TTTCGTGAGGTCCAGCTGCCTC was tested. Which sensor-assay potency score (higher = more potent) did it give?
Answer: Its sensor-assay potency score (higher = more potent) is -0.987.

Question: TTGCATACAAGGCATCCCCTGG was tested. Which sensor-assay potency score (higher = more potent) did it give?
Answer: The sensor-assay potency score (higher = more potent) was -0.804.

Question: For TTCTTTGTGGACACACTCGATG, which sensor-assay potency score (higher = more potent) is on record?
Answer: The sensor-assay potency score (higher = more potent) was -0.86.

Question: Which sensor-assay potency score (higher = more potent) does the source give for TTGATGGTTGCAGCTGAGCTAG here?
Answer: The sensor-assay potency score (higher = more potent) was -1.28.

Question: TCTTCTAAGTAGATGAACTTTC was tested. Which sensor-assay potency score (higher = more potent) did it give?
Answer: Its sensor-assay potency score (higher = more potent) is -0.791.

Question: Which sensor-assay potency score (higher = more potent) does the source give for TCTAAGTAGATGAACTTTCCAG here?
Answer: Its sensor-assay potency score (higher = more potent) is -0.118.

Question: For AAACTTGTCAAAGAACAGCATC, which sensor-assay potency score (higher = more potent) is on record?
Answer: The sensor-assay potency score (higher = more potent) was -1.04.

Question: How did the sensor-assay potency score (higher = more potent) turn out when TGTATTAACTCCTAACACCTAA was run?
Answer: Its sensor-assay potency score (higher = more potent) is -0.808.

Question: For TTGAAGGTCTTGTGGACCCGGA, which sensor-assay potency score (higher = more potent) is on record?
Answer: The sensor-assay potency score (higher = more potent) was 0.23.

Question: With TTAACTCCTAACACCTAAGAGG as the sequence, how does the sensor-assay potency score (higher = more potent) read?
Answer: Its sensor-assay potency score (higher = more potent) is -0.905.

Question: How did the sensor-assay potency score (higher = more potent) turn out when TTGATCATGAAGTTTGATGGTT was run?
Answer: The sensor-assay potency score (higher = more potent) was 0.371.

Target: TNIP2
Experiment: as above
Details: shRNA

Question: How did the sensor-assay potency score (higher = more potent) turn out when TTCAACGTGAGTCACCTTCTGT was run?
Answer: Its sensor-assay potency score (higher = more potent) is -0.171.

Question: With TTGAATCCTACTTTGAGCCCGT as the sequence, how does the sensor-assay potency score (higher = more potent) read?
Answer: The sensor-assay potency score (higher = more potent) was 0.603.

Question: With TTCTTCTAGTCGCTCAGTCAGC as the sequence, how does the sensor-assay potency score (higher = more potent) read?
Answer: The sensor-assay potency score (higher = more potent) was -0.848.

Question: TATTCCATAGAACAGGATGGGG was tested. Which sensor-assay potency score (higher = more potent) did it give?
Answer: Its sensor-assay potency score (higher = more potent) is -0.938.

Question: For TTCTGACATGAAGTCATCCTTG, which sensor-assay potency score (higher = more potent) is on record?
Answer: The sensor-assay potency score (higher = more potent) was -0.577.

Question: With TAACAGTCGATTTTCTTCCTGC as the sequence, how does the sensor-assay potency score (higher = more potent) read?
Answer: Its sensor-assay potency score (higher = more potent) is 0.411.

Question: For TTTATTTTCTCTTCCAACTGTC, which sensor-assay potency score (higher = more potent) is on record?
Answer: The sensor-assay potency score (higher = more potent) was 0.553.

Question: With TTTCTCTTCCAACTGTCTGTTG as the sequence, how does the sensor-assay potency score (higher = more potent) read?
Answer: The sensor-assay potency score (higher = more potent) was -0.51.

Question: TTCTCTTCCAACTGTCTGTTGA was tested. Which sensor-assay potency score (higher = more potent) did it give?
Answer: The sensor-assay potency score (higher = more potent) was 0.202.

Question: How did the sensor-assay potency score (higher = more potent) turn out when TTGCTCGTCACTGAAGCACTGC was run?
Answer: The sensor-assay potency score (higher = more potent) was 0.0739.

Question: With TCCAACTGTCTGTTGAGCCGGG as the sequence, how does the sensor-assay potency score (higher = more potent) read?
Answer: The sensor-assay potency score (higher = more potent) was -0.18.

Question: How did the sensor-assay potency score (higher = more potent) turn out when TTTTCTCTTCCAACTGTCTGTT was run?
Answer: The sensor-assay potency score (higher = more potent) was -0.371.

Target: TNK1
Experiment: as above
Details: shRNA

Question: TATAGCAGCTCTTTTCTTCCAA was tested. Which sensor-assay potency score (higher = more potent) did it give?
Answer: Its sensor-assay potency score (higher = more potent) is 0.014.

Question: Which sensor-assay potency score (higher = more potent) does the source give for TAGTGGGCAGACTAGATCCTTC here?
Answer: The sensor-assay potency score (higher = more potent) was -0.841.

Question: TAGACTTAGGCCCAGAACGTAG was tested. Which sensor-assay potency score (higher = more potent) did it give?
Answer: The sensor-assay potency score (higher = more potent) was -0.86.

Question: With TACAAAGTCGAAGTGCTCTGGC as the sequence, how does the sensor-assay potency score (higher = more potent) read?
Answer: Its sensor-assay potency score (higher = more potent) is 0.534.

Question: With TTTGCCTTCTTTCTGTCTCCAT as the sequence, how does the sensor-assay potency score (higher = more potent) read?
Answer: Its sensor-assay potency score (higher = more potent) is -0.221.

Question: TAATGCTCCAGGATGCGCCAGC was tested. Which sensor-assay potency score (higher = more potent) did it give?
Answer: Its sensor-assay potency score (higher = more potent) is -0.794.

Question: How did the sensor-assay potency score (higher = more potent) turn out when TCTCATAATCCATACTACCAGC was run?
Answer: Its sensor-assay potency score (higher = more potent) is -1.03.
